# Measurements from publication PMC8384837, “Expanding the binding specificity for RNA recognition by a PUF domain”.
# Legend:
# Test in all cases: yeast three-hybrid, YBZ-1, SC-Leu-His + 0.5 mM 3-AT, 4 days
# Conditions in all cases: tags: N-Gal4 AD-HA kept; label: inside an RPR1-promoter hybrid RNA with tandem MS2 sites; ssRNA
# [1] = target: PUM1 PUF domain R1-RRV (Homo sapiens, UniProt Q14671 828-1176, S863R;Q867V)
# Summary of the method: (§1)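 The interaction score is the log change in variant frequency from input to selection. Scores were computed in log2 with a pseudocount of 1 for absent variants, using Illumina sequencing of PCR-amplified repeat regions. The input came from four days on SC-Leu and the selection from four days on SC-Leu-His + 0.5 mM 3-AT. The cells were strain YBZ-1 (LexA–MS2 coat fusion, HIS3 reporter) co-expressing Pumilio-1 PUF domain libraries and matching RNA elements from a centromeric plasmid.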
# [2] = target: PUM1 PUF domain R5-RAP (Homo sapiens, UniProt Q14671 828-1176, C1007R;R1008A;Q1011P)
# Summary of the method: as §1
# [3] = target: T1, PUM1 PUF domain R6-KYR (Homo sapiens, UniProt Q14671 828-1176, N1043K;Q1047R)
# T1 sequence: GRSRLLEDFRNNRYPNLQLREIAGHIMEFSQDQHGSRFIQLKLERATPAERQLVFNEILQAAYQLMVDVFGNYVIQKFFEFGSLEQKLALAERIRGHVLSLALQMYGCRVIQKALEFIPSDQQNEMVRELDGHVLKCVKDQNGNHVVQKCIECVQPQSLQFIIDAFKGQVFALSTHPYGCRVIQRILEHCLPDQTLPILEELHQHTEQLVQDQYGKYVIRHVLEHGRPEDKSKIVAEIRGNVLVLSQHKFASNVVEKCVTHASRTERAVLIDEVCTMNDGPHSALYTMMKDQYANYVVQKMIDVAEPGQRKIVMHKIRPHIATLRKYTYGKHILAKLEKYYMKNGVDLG
# Summary of the method: as §1
# [4] = target: PUM1 PUF domain R3-VNV (Homo sapiens, UniProt Q14671 828-1176, C935V;R936N;Q939V)
# Summary of the method: as §1
# [5] = target: PUM1 PUF domain R8-CWR (Homo sapiens, UniProt Q14671 828-1176, N1122C;Y1123W;Q1126R)
# Summary of the method: as §1
# [6] = target: PUM1 PUF domain R8-KWR (Homo sapiens, UniProt Q14671 828-1176, N1122K;Y1123W;Q1126R)
# Summary of the method: as §1
# [7] = target: PUM1 PUF domain R5-DWH (Homo sapiens, UniProt Q14671 828-1176, C1007D;R1008W;Q1011H)
# Summary of the method: as §1
# [8] = target: PUM1 PUF domain R8-KYA (Homo sapiens, UniProt Q14671 828-1176, N1122K;Q1126A)
# Summary of the method: as §1
# [9] = target: PUM1 PUF domain R5-RKV (Homo sapiens, UniProt Q14671 828-1176, C1007R;R1008K;Q1011V)
# Summary of the method: as §1
# [10] = target: PUM1 PUF domain R7-VER (Homo sapiens, UniProt Q14671 828-1176, S1079V;N1080E;E1083R)
# Summary of the method: as §1
sequence,measurement,setting,value
GGCUAGAACUAGUGGAUCCCCCGGCGCCCGGCGGCUCGAGCCCGGGUAAGUGUAAAUGGUCUGCAUGCCGCCGGGCGCCAUGCCUGCAGGUCGACUCUAGAAAACAUG,binding signal,[1],1.17 log2 enrichment (interaction score)
GGCUAGAACUAGUGGAUCCCCCGGCGCCCGGCGGCUCGAGCCCGGGUAAGUGUUAAUAGUCUGCAUGCCGCCGGGCGCCAUGCCUGCAGGUCGACUCUAGAAAACAUG,binding signal,[2],0.85 log2 enrichment (interaction score)
GGCUAGAACUAGUGGAUCCCCCGGCGCCCGGCGGCUCGAGCCCGGGUAAGUGUAAAUAGUCUGCAUGCCGCCGGGCGCCAUGCCUGCAGGUCGACUCUAGAAAACAUG,binding signal,[3],5.19 log2 enrichment (interaction score)
same,binding signal,[4],3.12 log2 enrichment (interaction score)
same,binding signal,[5],4.45 log2 enrichment (interaction score)
same,binding signal,[6],5.93 log2 enrichment (interaction score)
GGCUAGAACUAGUGGAUCCCCCGGCGCCCGGCGGCUCGAGCCCGGGUAAGUGUAAAUCGUCUGCAUGCCGCCGGGCGCCAUGCCUGCAGGUCGACUCUAGAAAACAUG,binding signal,[1],3.63 log2 enrichment (interaction score)
GGCUAGAACUAGUGGAUCCCCCGGCGCCCGGCGGCUCGAGCCCGGGUAAGUGUGAAUAGUCUGCAUGCCGCCGGGCGCCAUGCCUGCAGGUCGACUCUAGAAAACAUG,binding signal,[7],4.75 log2 enrichment (interaction score)
GGCUAGAACUAGUGGAUCCCCCGGCGCCCGGCGGCUCGAGCCCGGGUAAGCGUAAAUAGUCUGCAUGCCGCCGGGCGCCAUGCCUGCAGGUCGACUCUAGAAAACAUG,binding signal,[8],3.04 log2 enrichment (interaction score)
same,binding signal,[5],4.31 log2 enrichment (interaction score)
same,binding signal,[6],6.68 log2 enrichment (interaction score)
GGCUAGAACUAGUGGAUCCCCCGGCGCCCGGCGGCUCGAGCCCGGGUAAGUGUAAAUUGUCUGCAUGCCGCCGGGCGCCAUGCCUGCAGGUCGACUCUAGAAAACAUG,binding signal,[1],3.36 log2 enrichment (interaction score)
GGCUAGAACUAGUGGAUCCCCCGGCGCCCGGCGGCUCGAGCCCGGGUAAGGGUAAAUAGUCUGCAUGCCGCCGGGCGCCAUGCCUGCAGGUCGACUCUAGAAAACAUG,binding signal,[5],2.72 log2 enrichment (interaction score)
GGCUAGAACUAGUGGAUCCCCCGGCGCCCGGCGGCUCGAGCCCGGGUAAGUGUCAAUAGUCUGCAUGCCGCCGGGCGCCAUGCCUGCAGGUCGACUCUAGAAAACAUG,binding signal,[2],4.21 log2 enrichment (interaction score)
same,binding signal,[9],2.43 log2 enrichment (interaction score)
GGCUAGAACUAGUGGAUCCCCCGGCGCCCGGCGGCUCGAGCCCGGGUAAGUUUAAAUAGUCUGCAUGCCGCCGGGCGCCAUGCCUGCAGGUCGACUCUAGAAAACAUG,binding signal,[10],3.22 log2 enrichment (interaction score)
